BoNT-A LC inh2: inhibitors of Botulinum neurotoxin A light chain protease; multiplex microsphere protease substrate cleavage, flow cytometry; inhibition, % at 10 µM; 360,000 compounds, 0.17% hits; AID 588499; note: plate controls were buffer without enzyme for full effect and enzyme alone for no effect
BoNT-F LC inh: inhibitors of Botulinum neurotoxin F light chain protease; Multiplex microsphere protease cleavage assay, flow cytometry; inhibition, % at 10 µM; 360,000 compounds, 0.22% hits; in the data active = inhibition above about 35%, passing the limit was not always enough; inconclusive = no clear call, values can overlap the other calls; note: plate controls were buffer without enzyme for full effect and enzyme alone for no effect
Autofluor counter: flagged as autofluorescent in microsphere protease counterscreen; compound autofluorescence counterscreen, microsphere flow cytometry; stronger effect = higher value; fluorescence intensity (concentration not given with the values); 360,000 compounds, 3.1% hits; in the data active = fluorescence intensity above about 16000; inconclusive = no clear call, values can overlap the other calls
Anthrax LF inh2: anthrax lethal factor protease inhibition; P15917; multiplex microsphere protease cleavage assay, LF; inhibition, % at 10 µM; 360,000 compounds, 0.12% hits; note: plate controls were buffer without enzyme for full effect and enzyme alone for no effect
Target sequence (P15917 whole entry, looked up): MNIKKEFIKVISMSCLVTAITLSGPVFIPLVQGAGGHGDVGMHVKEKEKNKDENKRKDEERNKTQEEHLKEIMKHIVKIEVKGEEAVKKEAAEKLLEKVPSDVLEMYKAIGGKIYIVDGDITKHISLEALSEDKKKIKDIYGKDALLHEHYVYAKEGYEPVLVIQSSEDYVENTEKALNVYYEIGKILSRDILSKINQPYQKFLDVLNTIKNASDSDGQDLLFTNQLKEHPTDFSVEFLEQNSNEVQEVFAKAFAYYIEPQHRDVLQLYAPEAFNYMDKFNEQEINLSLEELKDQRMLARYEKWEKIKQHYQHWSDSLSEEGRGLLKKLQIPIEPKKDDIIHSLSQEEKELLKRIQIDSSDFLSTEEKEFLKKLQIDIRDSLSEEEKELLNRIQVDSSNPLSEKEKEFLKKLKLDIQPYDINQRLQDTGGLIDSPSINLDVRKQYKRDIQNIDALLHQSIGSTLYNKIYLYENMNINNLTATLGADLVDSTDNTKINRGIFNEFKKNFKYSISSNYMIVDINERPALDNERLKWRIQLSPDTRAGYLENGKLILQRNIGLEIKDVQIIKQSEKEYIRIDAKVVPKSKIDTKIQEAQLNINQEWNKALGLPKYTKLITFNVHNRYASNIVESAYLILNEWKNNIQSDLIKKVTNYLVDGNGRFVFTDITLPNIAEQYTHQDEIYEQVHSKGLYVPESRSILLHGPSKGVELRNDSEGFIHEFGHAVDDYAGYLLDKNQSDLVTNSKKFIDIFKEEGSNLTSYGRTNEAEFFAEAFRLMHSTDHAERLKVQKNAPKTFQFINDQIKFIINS
* = called active by the depositor; ? = inconclusive. Shown are actives, neighbours in structure and some others; about 3.5% of the full set was active somewhere. Cut-off read from the data, not from the text of the source, unless noted: active = inhibition above about 30%; inconclusive = no clear call, values can overlap the other calls; inactive = below that.

SMILES | BoNT-A LC inh2 | BoNT-F LC inh | Autofluor counter | Anthrax LF inh2
Cc1nc2c(C(=O)NCc3ccc4c(c3)OCO4)c[nH]n2c(=O)c1Cl | -3.5 | -6.0 | 25275* | 1.5
COc1cc2cc(C(c3nnnn3C3CCCC3)N3CCCCC3)c(=O)[nH]c2cc1OC (stereo not drawn) | 0.7 | -1.3 | 19432* | 2.1
Cc1ccccc1/C(N)=N/OC(=O)N1c2ccccc2Sc2ccccc21 | -1.9 | -4.6 | 23999* | -1.6
CS(=O)(=O)N(CC(=O)N1CCCC1)c1ccc2c(c1)OCCO2 | 5.0 | 4.4 | 21840* | 0.6
O=C(O)c1ccc(/C=N/N2CCN(Cc3cccc4ccccc34)CC2)cc1 | -1.9 | -5.4 | 5030 | 2.4
Cc1ccc(OCCn2cc(/C(N)=N/O)c3ccccc32)cc1C | -1.3 | -14.7 | 17016* | -4.2
COc1ccc2c(CC(=O)Nc3nccs3)coc2c1 | 2.5 | -3.5 | 4040 | -1.7
c1nc2sc3c(c2c2nnnn12)CCCC3 | 1.2 | 5.0 | 12972 | -2.0
CSCCC(NC(=O)C1CCC(C)CC1)C(=O)O (stereo not drawn) | ? | -5.7 | 23567* | -2.8
Cc1ccc(N2C(=O)CC3(CCCC3)CC2=O)cc1 | -5.2 | ? | 5109 | 31.9*
CCOC(=O)CSc1nc2ccc(NC(=O)CSc3nnnn3Cc3ccccc3)cc2s1 | -1.5 | -2.7 | 20885* | -3.7
CCC1COCCS(=O)(=O)N1Cc1ccc(F)cc1 (stereo not drawn) | -0.4 | -4.0 | 2919 | -0.6
C=CCn1c(CNC(=O)c2ccco2)nnc1SCC(=O)Nc1cccc(Br)c1 | -2.5 | -2.0 | 24230* | -0.4
CC(C)[C@H](NS(=O)(=O)c1cccc(C(F)(F)F)c1)C(=O)OCC(N)=O | -0.4 | 2.1 | 4348 | 1.3
CCS(=O)(=O)n1nc(-c2ccc(Cl)cc2)nc1SC | -0.7 | -2.1 | 22674* | -4.1
c1ccc2sc(-c3ccc4c(c3)OCO4)nc2c1 | -0.9 | -5.2 | 21120* | -3.2
C=C1c2ccccc2O[C@H](C(=O)OCC)[C@H]1OC | -0.4 | -7.1 | 3603 | -5.4
Cc1csc(NC(C)c2nc3cc(C(F)(F)F)ccc3n2CCCO)n1 (stereo not drawn) | 0.4 | -0.3 | 4137 | 3.0
Cc1ccc(O)c(-c2cc3ccccc3[nH]2)c1 | 0.1 | -3.5 | 23551* | -6.8
COc1ccc(-n2cc(-c3ccccc3)c3c(N4CCN(CCO)CC4)ncnc32)cc1 | 7.2 | 7.5 | 20444* | -2.5
CCN(CC)C(=O)CSc1nc2ncccc2[nH]1 | ? | -4.0 | 24215* | -0.2
Cc1[nH]c2ccccc2c(=O)c1CN1CCCCCC1 | -2.4 | 0.6 | 3388 | 6.7
COc1ccc(Cl)cc1NC(=O)CN(C)C(=O)CSc1ccc2c(c1)OCCO2 | -0.9 | -7.6 | 4268 | 4.8
O=C(Nc1nnc(C2CCCO2)s1)c1ccc(Br)cc1 (stereo not drawn) | 0.0 | 0.1 | 23157* | -4.0
Cc1c(CC(=O)O)c(=O)oc2c(C)c(OCc3ccc(F)cc3F)ccc12 | -0.7 | 6.9 | 3764 | -4.6
SMILES | BoNT-A LC inh2 | BoNT-F LC inh | Autofluor counter | Anthrax LF inh2
NC(=S)Nc1cc2ccccc2c2ccccc12 | ? | -1.2 | 19680* | -2.7
COC(=O)c1ccccc1NC(=O)NC1CCCC1 | -0.2 | 0.3 | 2246 | -1.0
Cn1c(SCc2ccc(C#N)cc2)nnc1-c1cccc(Cl)c1 | -1.2 | -1.5 | 16948* | -2.9
CCOC(=O)c1ccc(NC(=S)NCCCN2CCOCC2)cc1 | -1.0 | -2.9 | 4712 | -5.0
CCOC(=O)C1=C(C)C/C(=N\NC(=O)c2ccccc2O)CC1 | -0.7 | -9.8 | 4302 | -2.0
Cc1cc(=O)oc2cc(OC(=O)CCN3C(=O)c4ccccc4C3=O)ccc12 | 2.0 | 1.5 | 22230* | -4.4
O=C(CSc1ncccn1)NC(=O)Cc1ccccc1 | -0.7 | 0.6 | 4264 | -13.8
Cc1ccc(C)c(-n2nnnc2SCC(=O)NCCC2=CCCCC2)c1 | -0.5 | -2.3 | 16990* | -2.1
COc1ccccc1CC(=O)N(Cc1ccccc1)c1ccc(C)cc1 | -4.5 | -8.1 | ? | 0.4
COc1ccc(C)cc1NC(=O)CSc1nnc(CC(=O)Nc2cccc(C(F)(F)F)c2)n1C | -0.2 | -4.7 | 7882 | -2.4
CC(=O)c1cc2c(cc1NS(=O)(=O)c1ccc(C)cc1)OCO2 | 8.7 | 5.0 | 20111* | -10.8
Cc1cccc(S(=O)(=O)C(C#N)c2nc3ccccc3nc2N2CCCC2)c1 (stereo not drawn) | 4.8 | -7.6 | 3725 | -0.5
CCCCc1ccc(-c2csc(/C(C#N)=C/c3ccco3)n2)cc1 | -0.1 | -15.1 | 2816 | -6.4

Compound activity from PubChem.
